Bioassay records from PubChem BioAssay.
SARS PLpro yeast: SARS-CoV PLP inhibition in yeast; S. cerevisiae expressing SARS-CoV PLpro, growth rescue; Potency, µM (doses to about 32.9 µM), for the others: at the highest dose activity, positive = growth rescue, actives largely listed as activators; 0.19% of 330,000 active; AID 485353; calls by dose curve; further: potency means the concentration at half of the fitted maximal effect; 0% is about no effect; nearly all actives have a fitted effect of over 55% in size
Pf growth 96h: P. falciparum growth inhibition at 96 hour, primary screen for plastid delayed-death inhibitors. P. falciparum luciferase reporter growth, 96 h. Potency, µM (highest dose often 28.7 µM), for inactives: at the highest dose activity change, negative = inhibition, actives largely listed as inhibitors. 6.9% of 320,000 active. AID 504834; further: potency means the concentration at half of the fitted maximal effect; on the % scale 0 is the no-effect control and ±100 the full control effect
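P. falciparum expressing integrated firefly luciferase, in erythrocytes at 2% hematocrit, 0.05% parasitemia, incubated with compounds 96 h at 37 C, 5% CO2. Growth inhibition read as loss of luminescence; two-generation exposure targets delayed-death apicoplast inhibitors.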
Cycloheximide cs: affects cycloheximide protein synthesis inhibition readout, counter-screen; cell reporter, cycloheximide protein synthesis inhibition counterscreen; max response, %; 12% of 300,000 active; AID 2314; in the data active means max response mostly above about 13%, no sharp cut-off; inactive means mostly below about 14%; further: read at 38.3 µM for the half of the compounds with a filed dose; 0% is about no effect
AMA1 RON2 block: inhibitors of Plasmodium falciparum AMA1-RON2 interaction | AlphaScreen AMA1-biotinylated RON2 peptide binding | Potency, µM (doses to about 58.2 µM), for inactives: top-dose activity change, negative = inhibition, usual class: inhibitors | AID 720542 | 0.2% of 360,000 active;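 further: potency means the concentration at half of the fitted maximal effect; 0% = vehicle wells and -100% = peptide control; nearly all actives have a fitted effect of over 45% in size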
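AMA1 (3D7) with his tag at 25 nM final met compounds first, then biotinylated RON2 peptide at 25 nM; detection used donor plus acceptor beads, 10 µg/mL apiece, read by AlphaScreen after 30 min at room temperature.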
Shiga inhibitor: Shiga toxin inhibition; inhibition, % at 38.7 µM; 9.2% of 290,000 active; Vero cells, Shiga toxin protein synthesis inhibition reporter; in the data active means inhibition mostly above about 28%, no sharp cut-off; inactive means mostly below about 43%; further: 0% is about no effect
Pf growth 48h: P. falciparum growth inhibition at 48 hours (one generation) | Potency, µM (doses to about 28.7 µM), inactives show at the highest dose activity change, negative = inhibition, hits mostly inhibitors | AID 504832 | 5.9% of 310,000 active | P. falciparum luciferase growth in erythrocytes, 48 h; further: potency means the concentration at half of the fitted maximal effect; on the % scale 0 is the no-effect control and ±100 the full control effect
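A one-generation exposure of luciferase-tagged malaria parasites in RPMI 1640/Albumax erythrocyte culture, 37 C and 5% CO2. Inhibition is inferred from decreased luminescence after adding detection reagent.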
An asterisk follows results filed as active; ? = inconclusive; · = no result given; [ ] = dose if it differs, or a comment. In the library only some 19% were active in any assay of this set; here they are far more common. Unless noted, the call rests on the fitted dose curve; in most records, active means well fitted curve in the direction sought with a large enough effect; inconclusive means small, poorly fitted or top-dose-only effect, or another doubt; inactive means no such curve, though single readings can be large; an effect the other way counts as inactive or inconclusive.

SMILES	SARS PLpro yeast	Pf growth 96h	Cycloheximide cs	AMA1 RON2 block	Shiga inhibitor	Pf growth 48h
O=C(Nc1nc2ccccc2c(=O)s1)c1ccco1	-10%	2%	-2	-5%	5	2.1µM*
CCOC(=O)CN(C)C(=O)CCc1nnc(-c2ccc(-c3ccccc3)cc2)o1	-4%	-13%	13*	-2%	35	?
COc1ccccc1NCc1cc(=O)oc2c(C)c(O)ccc12	2%	1.9µM*	-6	-15%	28	1.7µM*
COC(=O)c1ccsc1NC(=O)CCc1ccccc1	-10%	115%	48*	-6%	65*	131%
Cc1cc(C)c(S(=O)(=O)NCC(CCC(=O)O)C(F)(F)F)c(C)c1 (configuration not stated)	3%	?	0	9%	-5	-1%
Cc1ccccc1OCC(O)CN(CCO)Cc1ccccc1 (configuration not stated)	1%	?	-3	0%	0	?
CC1(C(=O)N2CCC(CO)(Cc3cccc(C(F)(F)F)c3)CC2)CC1	0%	17µM*	-2	3%	6	21%
N#CC(C#N)=c1ccc2c(c1)NC1(CCCCC1)N=2	-29%	?	37*	22µM*	65*	?
O=C(Nc1ccc(Br)cn1)c1ccc(Br)s1	-2%	245%	62*	0%	108*	144%
O=C1N/C(=N/Nc2ccccc2)S/C1=C\c1ccccc1	-41%	?	22*	30%	37	?
COc1ccc(C(=O)N/N=C(\c2ccccc2)c2ccccn2)cc1	-75%	3.7µM*	16	27%	53*	2.6µM*
COc1ccc(NC(=O)c2cnn(-c3ccccc3)c2C)cc1	-3%	225%	36*	-22%	·	73%
O=C(NC1CCCCC1)C(c1ccc(F)cc1)N(CCCN1CCOCC1)C(=O)c1ccc(CN2CCOCC2)o1 (configuration not stated)	0%	0%	-2	-9%	-12	?
C/C(=N\Nc1ccc(Cl)c(C(=O)O)c1)c1ccc(Br)s1	0%	34%	59*	-9%	153*	·
CNC(=O)c1cc2cccc(OC)c2oc1=O	6%	-2%	0	0%	-5	-3%
CCCCC(=O)N(C)c1c(CC)nc2c(OCC(=O)c3ccc(F)cc3)cccn12	·	·	·	0%	·	·
CC(=O)Nc1cccc(/C(C)=N/NC(=O)c2ccc(O)cc2)c1	0%	34%	31*	1%	52	21%
CN(C)C(=O)c1cc(C(=O)c2ccc(C(F)(F)F)cc2)c[nH]1	-2%	153%	16*	9%	21	·
OC[C@@H]1OC(O)[C@@H](O)[C@H](O)[C@@H]1O (some centres not stated)	·	·	-5	·	-5	·
CCS(=O)(=O)N1Cc2ccccc2CC1C(=O)Nc1nc2c(C)cccc2s1 (configuration not stated)	-34%	?	27*	0%	60*	36%
Cc1ccc(N(C)S(=O)(=O)c2cccc(C(=O)Nc3ccc(C)cn3)c2)cc1	-2%	5.2µM*	·	20%	·	2.1µM*
O=C(Nc1cccnc1)Nc1cc(Cl)cc(Cl)c1	-3%	?	1	-8%	-1	?
COC(=O)c1sc(SC)c(S(=O)(=O)C(C)C)c1N/N=C(\C#N)C(=O)c1ccccc1	0%	0%	1	-24%	-12	-9%
COc1ccc(/C=C/c2nc3ccccc3c(=O)o2)cc1	2%	178%	-6	-14%	-4	166%
CN1C(=O)c2ccc(NC(=S)NC(=O)C(C)(C)C)cc2C1=O	20%	?	22	12%[11.6 µM]	0	23%
SMILES	SARS PLpro yeast	Pf growth 96h	Cycloheximide cs	AMA1 RON2 block	Shiga inhibitor	Pf growth 48h
COC(=O)c1nc(N)sc1-c1ccccc1	-5%	9.3µM*	-1	15%	14	14%
CCN(CC(=O)NCc1cccs1)C(=O)c1cccc(Cl)c1	-2%	·	·	0%	·	·
CC(C)(C)c1cc(NC(=O)c2cc(F)c(F)c(F)c2F)no1	?	3%	8	5%	-3	5%
CC(=O)Nc1ccc(-c2csc(NC(=O)CCCc3cccs3)n2)cc1	-8%	-17%	9	2%	28	-19%
COc1ccc(-c2nc3ncccc3o2)cc1NC(=O)c1ccco1	-2%	?	-5	0%	-7	70%
COc1ccccc1N1C(=O)S/C(=C\c2cc(C)n(C)c2C)C1=O	0%	38%	29*	-5%	56*	79%
Cc1cc(N2CCOCC2)ccc1/C=C1\NC(=O)N(CC(=O)Nc2ccccc2C)C1=O	0%	·	-1	-9%	-9	29%
